# Assay outcomes (PubChem BioAssay)
# LmPK inhibitor = qHTS Assay for Inhibitors of Leishmania Mexicana Pyruvate Kinase (LmPK). Q27686. purified LmPK, Kinase-Glo ATP luminescence, 1 h. Potency, µM (top dose mostly 57.5 µM), for the others: at the highest dose activity change, negative = inhibition, actives largely listed as inhibitors. hit rate 0.37% among 290,000. AID 1721, 2009; note: potency is the fitted concentration of half-maximal effect; % is set by controls: 0 for no effect and ±100 for the full control effect
#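 0.1 nM LmPK, 0.5 mM PEP, 0.1 mM ADP; 50 mM imidazole pH 7.2, 7 mM MgCl2, 50 mM KCl; 1 h RT. Kinase-Glo luminescence readout, normalized to no-enzyme (full inhibition) and uninhibited wells.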
# Giardia FBPA inh = qHTS Assay for Inhibitors of Fructose-1,6-bisphosphate Aldolase from Giardia Lamblia; Potency, µM (titrated, usually from 59.6 µM), for the others: at the highest dose activity, negative = inhibition, hits mostly inhibitors; purified Giardia FBPA; hit rate 0.71% among 290,000; note: potency is the fitted concentration of half-maximal effect; % is set by controls: 0 for no effect and ±100 for the full control effect; nearly all actives have a fitted effect of over 55% in size
# Target sequence (A8B2U2 whole entry, looked up): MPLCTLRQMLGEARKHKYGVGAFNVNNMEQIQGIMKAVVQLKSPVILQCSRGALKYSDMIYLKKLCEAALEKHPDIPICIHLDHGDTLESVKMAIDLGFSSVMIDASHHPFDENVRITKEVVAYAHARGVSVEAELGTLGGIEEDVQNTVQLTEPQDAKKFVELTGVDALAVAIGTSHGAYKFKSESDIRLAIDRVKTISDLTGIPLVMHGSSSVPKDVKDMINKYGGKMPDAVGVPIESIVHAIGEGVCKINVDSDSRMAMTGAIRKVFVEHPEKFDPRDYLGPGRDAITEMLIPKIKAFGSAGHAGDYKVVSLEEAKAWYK
#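 Giardia FBPA (40 nM reagent) was preincubated 10 min at RT with compound (up to 57.5 uM final), then substrate plus GAPDH/TPI/NAD/arsenate coupling system with diaphorase/resazurin was added; resorufin fluorescence (525/598 nm) was read after 20 min.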
# Sm TGR block = qHTS Assay for the Inhibitors of Schistosoma Mansoni Peroxiredoxins; purified TGR, DTNB reduction, TNB absorbance 405 nm; Potency, µM (series often up to 114 µM), for the others: at the top dose activity change, negative = inhibition, hits mostly inhibitors; hit rate 3% among 360,000; AID 485364, 2010; note: potency is the fitted concentration of half-maximal effect; % is set by controls: 0 for no effect and ±100 for the full control effect; nearly all actives have a fitted effect of over 60% in size
#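 Kinetic colorimetric format: TGR-catalysed, NADPH-driven DTNB reduction monitored via TNB absorbance. Enzyme dispensed at 20 nM; compound exposure 15 min at room temperature before reaction start.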
# TbPYK inhibitor = qHTS of Trypanosoma Brucei Inhibitors. pyruvate kinase (Trypanosoma brucei), Q57TT1. TbPYK enzyme, Kinase-Glo Plus ATP luminescence, 45 min. Potency, µM (series often up to 76.8 µM), without a hit: at the top dose activity, negative = inhibition, hits mostly inhibitors. hit rate 0.12% among 410,000; note: potency is the fitted concentration of half-maximal effect; % is set by controls: 0 for no effect and ±100 for the full control effect; nearly all actives have a fitted effect of over 50% in size
#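 Assay buffer: 50 mM TEA pH 7.2, 100 mM KCl, 10 mM MgCl2, 0.05% BSA, 0.01% Tween-20. Pyruvate kinase from T. brucei plus substrate met compound, then ADP (130 uM final). Luminescence was read post 45 min RT.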
# Shiga toxin inh = A qHTS for Small Molecule Inhibitors of Shiga Toxin. Vero cells, Shiga toxin protein synthesis inhibition reporter. inhibition, % at 38.7 µM. hit rate 9.2% among 290,000; in the data active = inhibition mostly above about 28%, no sharp cut-off; inactive = mostly below about 43%; note: 0% is about no effect
# Cycloheximide cs = Cycloheximide Counterscreen for Small Molecule Inhibitors of Shiga Toxin; cell reporter, cycloheximide protein synthesis inhibition counterscreen; max response, %; hit rate 12% among 300,000; in the data active = max response mostly above about 13%, no sharp cut-off; inactive = mostly below about 14%; note: read at 38.3 µM for the half of the compounds with a filed dose; 0% is about no effect
# * hit, by the source's call; u = inconclusive; x = no result given. Only a selection was taken, and hits are over-represented in it overall. Unless noted, calls come from the whole dose curve; as a rule, active = well fitted curve in the direction sought with a large enough effect; inconclusive = small, poorly fitted or top-dose-only effect, or another doubt; inactive = no such curve, though single readings can be large; an effect the other way counts as inactive or inconclusive.
SMILES,LmPK inhibitor,Giardia FBPA inh,Sm TGR block,TbPYK inhibitor,Shiga toxin inh,Cycloheximide cs
COC(=O)[C@H]1[C@H]2C[C@@H]3c4[nH]c5ccccc5c4CCN3C[C@H]2C[C@@H](OC(=O)c2cc(OC)c(OC)c(OC)c2)[C@@H]1OC,x,x,x,2%,x,x
N#Cc1c2ccc(O)cc2n2ccccc12,-3%,u,u,-3%,27,27*
O=C1C(Cl)=C(NCC2CCCO2)C(=O)N1CCc1ccccc1 (centres undefined),3%,-1%,u,-13%,56*,57*
O=C(NC1CCCC1)C(c1ccc(F)cc1)N(Cc1ccc(F)cc1)C(=O)CCl (centres undefined),-3%,-3%,5.6µM*,-14%,-4,-2
CCC(Cc1ccccc1)NC(=O)Cn1ncc2c3ccccc3n(Cc3ccccc3)c2c1=O (centres undefined),x,x,1%,-1%,x,x
COc1cccc(N2CCN(C(=O)c3ccc4nc(N5CCCCC5)sc4c3)CC2)c1,1%,-20%,-2%,2%,109*,77*
CC(C)CC(N)c1csc(Nc2cnccn2)n1 (centres undefined),x,x,x,1%,x,x
O=C1NC2(CCCCCC2)C(=O)N1Cc1ccc(Br)cc1,7%,x,8%,5%,-10,-1
Cc1ccc(CN2C(=O)CCC2C(=O)NCCN(CC(C)C)CC(C)C)cc1 (centres undefined),3%,-7%,u,3%,35,26*
CCOC(=O)CN1C(=O)C(C)(C)Oc2ccc(C(=O)NC(C)(C)CC)cc21,1%,7%,1%,2%,9,22*
N#C/C(=C\c1ccc([N+](=O)[O-])o1)C(=O)Nc1ccc(F)cc1,1%,u,x,-10%,35,13
Cn1c(=O)c2sccc2n2c(CCCC(=O)Nc3ccc(Oc4ccc(Cl)cc4)cc3)nnc12,x,x,2%,2%,x,x
O=C(O)Cc1sc(Nc2cccc3ccccc23)nc1-c1ccc(Cl)cc1,4%,-6%,-5%,1%,18,20*
CCOc1cc(CN2CCC(n3nccc3NC(=O)C3CC3)CC2)ccc1O,-5%,0%,40µM*,8%,-3,2
CC1(C)Cc2c(C#N)c(N3CCN(C(=O)c4ccccc4Cl)CC3)nc(-c3ccco3)c2CS1,-4%,-22%,3.5µM*,-24%,-9,-3
CCOc1ccccc1NC(=O)Nc1cccc(NC(C)=O)c1,1%,-7%,-3%,-1%,17,-1
Cc1cccc(NC(=O)c2cnn(-c3ccccc3)c2C)c1C,-5%,-9%,-112%,-7%,41*,27*
O=c1cnc2cnc(Nc3ccccc3)nc2n1Cc1cccs1,x,2%,x,x,x,x
COc1ccccc1C1=NOC(C)(c2nnc(Cc3ccccc3)o2)C1 (centres undefined),x,x,1%,-1%,x,x
CC(C)CCNC(=S)Nc1ccc(Br)cc1,1%,-3%,-18%,2%,48*,30*
NS(=O)(=O)c1ccc(N/N=C/c2cn(-c3ccccc3)nc2-c2cccs2)c([N+](=O)[O-])c1,-4%,7%,4%,6%,7,6
Cc1ccc(N2C(=O)/C(=C/c3ccco3)SC2=S)cc1,4%,-23%,-12%,8%,2,16*
COc1ccc(OCC(=O)N2c3ccccc3CCc3ccccc32)cc1,1%,-3%,1%,-2%,-11,1
COC(=O)c1cc(NC(=O)c2ccc(-c3ccccc3)cc2)ccc1Cl,-6%,1%,-3%,-2%,15,-1
COc1cc(CC(=O)Nc2ccc3c(c2)CCC3)cc(OC)c1OC,3%,-2%,-8%,-5%,2,-6
Cc1cc(NC(=O)CSCC(=O)Nc2nc3ccccc3[nH]2)no1,x,x,-10%,-5%,x,x
O=C(Cc1cccs1)Nc1nc2ccccc2s1,-1%,1%,17%,2%,111*,30*
Cc1ccc(CCNC(=O)c2ccc(CSCc3ccc(C)cc3)o2)cc1,x,x,-6%,3%,x,x
Cc1cc(NS(=O)(=O)c2ccc(NC(=O)c3cnc(Cl)c(Cl)c3)cc2)nc(C)n1,x,x,-4%,0%,x,x
